Measurements as given in the supplement of paper PMC8728848.
Shown is part of a subset that was picked to be rich in the strongest signals.

Columns and labels:
Assay in all cases: glycan array binding signal (z-score within array); higher = stronger binding
Settings in all cases: glycan notation: IUPAC condensed, linker removed
Gal3S6S(b1-4)GlcNAc = molecular target: Gal3S6S(b1-4)GlcNAc
How it was run: (§1)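 The binding signal is a Z-score computed within each array. Data were drawn from 3228 arrays in the Consortium for Functional Glycomics database, restricted to those with a known protein sequence. Scores were averaged over arrays of the same protein sequence at different concentrations or buffers, and over linkers, and negative values can be taken as non-binding.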

[1] = molecular target: Glc(a1-4)Glc(a1-4)Glc(a1-4)Glc
How it was run: as §1

[2] = molecular target: GlcA3S(b1-3)Gal(b1-4)GlcNAc(b1-2)Man
How it was run: as §1

[3] = molecular target: GlcNAc(a1-3)Gal(b1-4)GlcNAc
How it was run: as §1

[4] = molecular target: GlcNAc(a1-4)Gal(b1-4)GlcNAc(b1-3)Gal(b1-4)GlcNAc(b1-3)Gal(b1-4)GlcNAc
How it was run: as §1

[5] = molecular target: GlcNAc(a1-4)Gal(b1-4)GlcNAc(b1-3)Gal(b1-4)[Fuc(a1-3)]GlcNAc(b1-3)Gal(b1-4)[Fuc(a1-3)]GlcNAc
How it was run: as §1

[6] = molecular target: GlcNAc(b1-2)Man(a1-3)[GlcNAc(b1-4)][GlcNAc(b1-2)Man(a1-6)]Man(b1-4)GlcNAc(b1-4)[Fuc(a1-6)]GlcNAc
How it was run: as §1

[7] = molecular target: GlcNAc(b1-3)Gal(b1-3)GalNAc
How it was run: as §1

[8] = molecular target: GlcNAc(b1-3)Gal(b1-4)GlcNAc
How it was run: as §1

[9] = molecular target: GlcNAc(b1-3)Gal(b1-4)GlcNAc(b1-2)Man(a1-3)[GlcNAc(b1-3)Gal(b1-4)GlcNAc(b1-2)Man(a1-6)]Man(b1-4)GlcNAc(b1-4)GlcNAc
How it was run: as §1

[10] = molecular target: GlcNAc(b1-3)Gal(b1-4)GlcNAc(b1-3)Gal(b1-4)GlcNAc
How it was run: as §1

[11] = molecular target: GlcNAc(b1-3)Gal(b1-4)GlcNAc(b1-3)Gal(b1-4)GlcNAc(b1-3)Gal(b1-4)GlcNAc(b1-3)Gal(b1-4)GlcNAc(b1-2)[GlcNAc(b1-3)Gal(b1-4)GlcNAc(b1-3)Gal(b1-4)GlcNAc(b1-3)Gal(b1-4)GlcNAc(b1-3)Gal(b1-4)GlcNAc(b1-6)]Man(a1-6)[GlcNAc(b1-3)Gal(b1-4)GlcNAc(b1-3)Gal(b1-4)GlcNAc(b1-3)Gal(b1-4)GlcNAc(b1-3)Gal(b1-4)GlcNAc(b1-2)Man(a1-3)]Man(b1-4)GlcNAc(b1-4)[Fuc(a1-6)]GlcNAc
How it was run: as §1

[12] = molecular target: GlcNAc(b1-3)Gal(b1-4)GlcNAc(b1-6)[GlcNAc(b1-3)Gal(b1-3)]GalNAc
How it was run: as §1

[13] = molecular target: GlcNAc(b1-3)[GlcNAc(b1-4)][GlcNAc(b1-6)]GlcNAc
How it was run: as §1

Kdn(a2-3)Gal(b1-4)Glc = molecular target: Kdn(a2-3)Gal(b1-4)Glc
How it was run: as §1

Man(a1-2)Man(a1-3)Man = molecular target: Man(a1-2)Man(a1-3)Man
How it was run: as §1

[14] = molecular target: Man(a1-2)Man(a1-3)[Man(a1-2)Man(a1-6)]Man(a1-6)[Man(a1-2)Man(a1-2)Man(a1-3)]Man(b1-4)GlcNAc(b1-4)GlcNAc
How it was run: as §1

MurNAc(b1-4)GlcNAc = molecular target: MurNAc(b1-4)GlcNAc
How it was run: as §1

[15] = molecular target: Neu5Ac(a2-3)Gal(b1-3)GalNAc(b1-3)Gal(a1-4)Gal(b1-4)Glc
How it was run: as §1

[16] = molecular target: Neu5Ac(a2-3)Gal(b1-3)GalNAc(b1-4)[Neu5Ac(a2-8)Neu5Ac(a2-3)]Gal(b1-4)Glc
How it was run: as §1

[17] = molecular target: Neu5Ac(a2-3)Gal(b1-4)GlcNAc(b1-2)Man(a1-3)[Neu5Ac(a2-6)Gal(b1-4)GlcNAc(b1-2)Man(a1-6)]Man(b1-4)GlcNAc(b1-4)GlcNAc
How it was run: as §1

[18] = molecular target: Neu5Ac(a2-3)Gal(b1-4)GlcNAc(b1-3)GalNAc
How it was run: as §1

[19] = molecular target: Neu5Ac(a2-3)Gal(b1-4)[Fuc(a1-3)]GlcNAc(b1-3)Gal
How it was run: as §1

[20] = molecular target: Neu5Ac(a2-6)Gal(b1-4)GlcNAc(b1-2)Man(a1-3)[Gal(b1-4)GlcNAc(b1-2)Man(a1-6)]Man(b1-4)GlcNAc(b1-4)GlcNAc
How it was run: as §1

[21] = molecular target: Neu5Ac(a2-6)Gal(b1-4)GlcNAc(b1-2)Man(a1-3)[GlcNAc(b1-4)][Neu5Ac(a2-6)Gal(b1-4)GlcNAc(b1-2)Man(a1-6)]Man(b1-4)GlcNAc(b1-4)GlcNAc
How it was run: as §1

[22] = molecular target: Neu5Ac(a2-6)Gal(b1-4)GlcNAc(b1-3)Gal(b1-4)GlcNAc(b1-3)Gal(b1-4)GlcNAc(b1-2)Man(a1-3)[Neu5Ac(a2-6)Gal(b1-4)GlcNAc(b1-3)Gal(b1-4)GlcNAc(b1-3)Gal(b1-4)GlcNAc(b1-2)Man(a1-6)]GalNAc
How it was run: as §1

[23] = molecular target: Neu5Ac(a2-6)Gal(b1-4)GlcNAc6S
How it was run: as §1

[24] = molecular target: Neu5Ac(a2-8)Neu5Ac(a2-3)[Gal(b1-3)GalNAc(b1-4)]Gal(b1-4)Glc
How it was run: as §1

[25] = molecular target: Neu5Gc(a2-6)Gal(b1-4)GlcNAc
How it was run: as §1

[26] = molecular target: Neu5Gc(b2-6)Gal(b1-4)GlcNAc
How it was run: as §1

B1: OGAN (protein)
chain: MVQKESQATLEERESELSSNPAASAGASLEPPAAPAPGEDNPAGAGGAAVAGAAGGARRFLCGVVEGFYGRPWVMEQRKELFRRLQKWELNTYLYAPKDDYKHRMFWREMYSVEEAEQLMTLISAAREYEIEFIYAISPGLDITFSNPKEVSTLKRKLDQVSQFGCRSFALLFNDIDHNMCAADKEVFSSFAHAQVSITNEIYQYLGEPETFLFCPTEYCGTFCYPNVSQSPYLRTVGEKLLPGIEVLWTGPKVVSKEIPVESIEEVSKIIKRAPVIWDNIHANDYDQKRLFLGPYKGRSTELIPRLKGVLTNPNCEFEANYVAIHTLATWYKSNMNGVRKDVVMTDSEDSTVSIQIKLENEGSDEDIETDVLYSPQMALKLALTEWLQEFGVPHQY
In the case of B1, the “glycan array binding signal (z-score)” value (Gal3S6S(b1-4)GlcNAc) is reported as -0.035, the “glycan array binding signal (z-score)” value [1] is reported as 0.06 and the “glycan array binding signal (z-score)” value [2] is reported as -0.022. For the same binder, the “glycan array binding signal (z-score)” value [3] was -0.068, the “glycan array binding signal (z-score)” value [4] was -0.058 and the “glycan array binding signal (z-score)” value [5] was -0.057. For the same binder, the “glycan array binding signal (z-score)” value [6] was -0.074, the “glycan array binding signal (z-score)” value [7] was -0.035 and the “glycan array binding signal (z-score)” value [8] was -0.063. The “glycan array binding signal (z-score)” value [9] was -0.058, the “glycan array binding signal (z-score)” value [10] was -0.055 and the “glycan array binding signal (z-score)” value [11] was 0.044. The “glycan array binding signal (z-score)” value [12] was -0.052, the “glycan array binding signal (z-score)” value [13] was -0.047 and the “glycan array binding signal (z-score)” value (Kdn(a2-3)Gal(b1-4)Glc) was -0.059. For the same binder, the “glycan array binding signal (z-score)” value (Man(a1-2)Man(a1-3)Man) was -0.01, the “glycan array binding signal (z-score)” value [14] was -0.036 and the “glycan array binding signal (z-score)” value (MurNAc(b1-4)GlcNAc) was -0.024. For the same binder, the “glycan array binding signal (z-score)” value [15] was -0.065, the “glycan array binding signal (z-score)” value [16] was -0.051 and the “glycan array binding signal (z-score)” value [17] was -0.048. For the same binder, the “glycan array binding signal (z-score)” value [18] was -0.082, the “glycan array binding signal (z-score)” value [19] was -0.094 and the “glycan array binding signal (z-score)” value [20] was -0.055. For the same binder, the “glycan array binding signal (z-score)” value [21] was -0.034, the “glycan array binding signal (z-score)” value [22] was 0.039 and the “glycan array binding signal (z-score)” value [23] was -0.052. For the same binder, the “glycan array binding signal (z-score)” value [24] was -0.052, the “glycan array binding signal (z-score)” value [25] was -0.071 and the “glycan array binding signal (z-score)” value [26] was -0.021.
